Experimental data reported in article PMC4336329 (PLoS ONE, 2015).
About 14,000 (4.5%) of roughly 310,000 compounds showed an effect of 50% or more. Effects have a minus sign here. For the sample, strong results were picked, then their nearest neighbours and some compounds at random.

Target: human ether-à-go-go-related gene (hERG) potassium channel (human, UniProt Q12809)
Experiment: primary screen, population patch clamp on CHO cells stably expressing hERG; higher = less effect of the substance
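Further: peak tail current of the secondary pulse compared with the same well before compound.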

human ether-à-go-go-related gene (hERG) potassium channel, sequence (Q12809 whole entry, looked up): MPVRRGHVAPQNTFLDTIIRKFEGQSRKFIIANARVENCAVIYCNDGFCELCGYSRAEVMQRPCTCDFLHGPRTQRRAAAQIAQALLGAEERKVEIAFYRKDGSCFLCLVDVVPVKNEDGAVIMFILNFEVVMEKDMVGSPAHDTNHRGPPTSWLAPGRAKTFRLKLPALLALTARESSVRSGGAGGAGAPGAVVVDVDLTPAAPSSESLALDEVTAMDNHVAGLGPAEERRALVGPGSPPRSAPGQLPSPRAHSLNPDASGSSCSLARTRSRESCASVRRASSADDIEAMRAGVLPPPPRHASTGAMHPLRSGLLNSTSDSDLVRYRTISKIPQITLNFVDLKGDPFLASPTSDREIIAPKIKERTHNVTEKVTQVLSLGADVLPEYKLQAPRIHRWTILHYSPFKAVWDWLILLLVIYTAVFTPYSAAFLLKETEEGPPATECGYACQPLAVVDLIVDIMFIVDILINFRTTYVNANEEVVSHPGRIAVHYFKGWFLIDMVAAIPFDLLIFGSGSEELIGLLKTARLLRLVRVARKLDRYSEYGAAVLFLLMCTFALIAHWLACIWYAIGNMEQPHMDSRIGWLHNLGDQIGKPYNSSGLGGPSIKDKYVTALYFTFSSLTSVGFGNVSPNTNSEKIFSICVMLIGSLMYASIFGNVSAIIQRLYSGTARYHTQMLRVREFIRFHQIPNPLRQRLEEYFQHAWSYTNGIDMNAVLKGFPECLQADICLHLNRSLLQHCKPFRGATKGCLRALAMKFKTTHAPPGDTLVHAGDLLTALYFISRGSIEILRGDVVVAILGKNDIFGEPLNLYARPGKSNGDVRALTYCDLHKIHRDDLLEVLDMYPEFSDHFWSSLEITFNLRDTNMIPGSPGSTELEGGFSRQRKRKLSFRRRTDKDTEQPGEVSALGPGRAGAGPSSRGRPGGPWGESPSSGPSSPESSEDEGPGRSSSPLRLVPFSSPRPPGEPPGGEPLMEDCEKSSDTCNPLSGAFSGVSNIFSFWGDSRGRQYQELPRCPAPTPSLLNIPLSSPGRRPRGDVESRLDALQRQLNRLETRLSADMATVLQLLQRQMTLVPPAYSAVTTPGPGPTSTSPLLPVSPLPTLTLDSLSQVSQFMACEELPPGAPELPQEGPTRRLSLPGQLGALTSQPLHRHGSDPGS

Row | SMILES | hERG current change (%, negative = inhibition) at 10uM [%]
1 | CCn1c(CNC(=O)COc2ccc(C(C)C)cc2)nnc1SCC(=O)Nc1ccccc1C(C)C | -55.1
2 | Cc1ccc(CN2CCSc3ccc(C(=O)N4CCC5(CC4)OCCO5)cc32)cc1 | -49.1
3 | COc1ccccc1C(CC(N)=O)c1ccco1 (centres unmarked) | 10.1
4 | Cc1ccc(OCC(=O)Nc2ccc(N3CCN(C(=O)c4ccc(C)cc4)CC3)cc2)cc1 | 9.99
5 | COc1ccc(CN(CCc2ccccc2)Cc2ccccc2)cc1OC.O=C(O)C(=O)O | -9.99
6 | COc1ccc(-c2cc(C(F)(F)F)nc(SCC(=O)NCCCN3CCOCC3)n2)cc1 | -14
7 | CN(C)S(=O)(=O)c1ccc(C(=O)OCc2ccc(C#N)cc2)cc1 | -11.1
8 | CCOC(=O)c1c(NC(=O)CN2CCOCC2)sc2c1CCCC2=O | -6.33
9 | CCC1(C)Cc2ccccc2-c2nc(NCCO)n(-c3ccc(C)cc3)c(=O)c21 (centres unmarked) | -25.1
10 | CCN(CC)CCC(=O)N1c2ccccc2CCc2ccc(NC(=O)OC)cc21.Cl | -8.57
11 | COc1cccc(-c2nc(C(=O)NCCCN3CCOCC3)cc3c2[nH]c2ccccc23)c1 | -65.3
12 | Cc1cc(OCC(=O)NNC(=O)CCc2ccccc2)ccc1Br | 17.6
13 | COc1ccc(-c2ccc(CNCCCN3CCOCC3)o2)cc1Cl.Cl | 6.83
14 | O=C(CN1C(=O)NC2(CCCCCC2)C1=O)N1CCC(Cc2ccccc2)CC1 | -24.4
15 | COc1ccc(NC(=O)CN2CCN(S(=O)(=O)c3ccc(Br)cc3)CC2)c(OC)c1 | 19.8
16 | CCCn1c(N2CCN(C(=O)Nc3ccc(Cl)cc3)CC2)nc2ccccc21 | -16.8
17 | COc1ccc(C(=O)N2CCc3cc(OC)c(OC)cc3C2c2ccc(OC)c(OC)c2)cc1OC (centres unmarked) | 1.43
18 | CCOc1ccc(NC(=O)C(C)NC(=O)c2ccccc2Cl)cc1S(=O)(=O)N1CCCC1 (centres unmarked) | -14.3
19 | CC(Oc1ccccc1F)c1nnc(SCC(=O)NCc2ccc3c(c2)OCO3)o1 (centres unmarked) | -32.1
20 | Cl.OC(CN1CCOCC1)CN(c1ccccc1)c1ccccc1 (centres unmarked) | -28.5
21 | COc1ccc2c(CC(=O)OCC(=O)Nc3ccccc3[N+](=O)[O-])coc2c1 | 19.4
22 | O=S(=O)(Nc1cccc(-c2ccc(N3CCOCC3)nn2)c1)c1cc(Cl)ccc1Cl | -26.8
23 | O=C(OCCN(CCOC(=O)c1ccncc1)S(=O)(=O)c1cccs1)c1ccncc1 | -77.3
24 | COc1ccc(N2CCN(c3cc(C)c4ccccc4n3)CC2)cc1 | 3.95
25 | OCCC1CN(Cc2ccccc2-c2ccco2)CCN1C1CCCC1 (centres unmarked) | -63.8
26 | Cc1ccc(N2CC(C(=O)N3CCC4(CC3)CC(=O)c3ccccc3O4)CC2=O)cc1C (centres unmarked) | -71.3
27 | Cc1ccc(CN2C(=O)CCC2C(=O)NCCN(CC(C)C)CC(C)C)cc1 (centres unmarked) | -13.4
28 | Cc1cc(C)nc(SCC(=O)NN)n1 | 21.1
29 | COC(=O)c1nnn(CC(=O)NC(=O)Nc2cccc(Cl)c2C)c1C(=O)OC | -0.536
